95 compounds from PubChem BioAssay AID778 (Sanford-Burnham Center for Chemical Genomics, 2007) can be followed below.

Each structure is given as a SMILES string. The whole screen tested about 96,000 compounds, of which about 20,000 (21%) were called active.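 How the source made its calls: active means CYP2C19 inhibition above a set limit at 5 µM in the primary screen (cut at about 50% in these data); inactive means the rest.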 A selection follows.

In the assay the target is Cytochrome P450 2C19 (Homo sapiens) (UniProt P33261). Nature of the assay: blockers of cytochrome P450 2C19 activity – biochemical, luminescence, ADME assay, primary screen (AID 778).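 Further: plate controls were negative control wells for no effect and 2.5 mM tranylcypromine positive control for full effect.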 As to conditions: CYP2C19 Supersomes, luciferin-H EGE luminescence, 30 min; at 5 µM; hits give high values.
Chain of Cytochrome P450 2C19 (Homo sapiens) (P33261 whole entry, looked up): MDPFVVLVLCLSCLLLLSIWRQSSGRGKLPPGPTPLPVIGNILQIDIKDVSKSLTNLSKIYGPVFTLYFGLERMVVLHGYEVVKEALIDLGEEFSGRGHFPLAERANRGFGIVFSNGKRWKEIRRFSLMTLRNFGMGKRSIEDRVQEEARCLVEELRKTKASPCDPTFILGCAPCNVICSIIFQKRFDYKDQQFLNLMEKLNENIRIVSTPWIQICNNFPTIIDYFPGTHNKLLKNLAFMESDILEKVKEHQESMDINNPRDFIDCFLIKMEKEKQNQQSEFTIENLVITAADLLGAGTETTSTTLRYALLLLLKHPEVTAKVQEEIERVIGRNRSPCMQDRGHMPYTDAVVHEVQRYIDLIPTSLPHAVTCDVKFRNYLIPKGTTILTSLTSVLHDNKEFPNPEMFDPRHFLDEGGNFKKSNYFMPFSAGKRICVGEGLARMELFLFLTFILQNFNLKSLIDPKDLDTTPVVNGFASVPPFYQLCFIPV
By inhibition is commonly meant the change of the read-out against control, counted positive when it falls. As to `O=C(CCN1C(=O)c2ccccc2C1=O)Nc1ccncc1`, the inhibition was 36.2% (inactive).

`COc1ccc(/C(O)=C2/C(=O)C(=O)N(c3nc(C)c(C)s3)C2c2ccco2)cc1` (stereo not given): the inhibition was 58.8% (active).

As to `O=C(c1cccc(S(=O)(=O)N2CCOCC2)c1)N1CCOCC1`, the inhibition is -6.3% (inactive).

On to `c1csc(CN2CCN(Cc3cccs3)C2c2cccs2)c1`, for which the inhibition was 16.8% (inactive).

`COc1ccc(N(CC(=O)NC2CCCCCCC2)S(=O)(=O)c2c(C)nn(C)c2C)cc1`: the inhibition was 42.8% (inactive).

As for `COC(=O)Cn1cc(C(=O)c2cccs2)c2ccccc21`, the inhibition is 26% (inactive).

Regarding `N#C/C(=C(/O)Cc1cccc2ccccc12)c1nc2ccccc2s1`, the inhibition was -0.2% (inactive).

For the compound `O=C(Cn1nc(Cc2cccnc2)c2ccccc2c1=O)NCC1CCCO1` (stereo not given), the inhibition is 16.7% (inactive).

`CCCCCNC(=O)Cc1ccc(OC)cc1`: the inhibition was 92.4% (active).

On to `COc1cc(OC)cc(C(=O)NCCSCc2ccco2)c1`, for which the inhibition is 35% (inactive).

`CCOC(=O)CSC1=C(C#N)C(c2sccc2C)CC(=O)N1` (stereo not given): the inhibition is 22.9% (inactive).

For the compound `COc1cccc(-n2c(SCC(=O)NC3CCCCC3)nc3n[nH]c(C)c3c2=N)c1`, the inhibition was 50.9% (active).

As for `NC(CSC12CC3CC(CC(C3)C1)C2)C(=O)O` (stereo not given), the inhibition was 12.9% (inactive).

As to `Cc1ccc(NC(=S)Nc2ncccc2C)c(C)c1`, the inhibition is 86.3% (active).

Turning to `CC(C)(C)NC(=O)COc1ccc(CNc2ccc3[nH]c(=O)[nH]c3c2)cc1`, the inhibition is 11.8% (inactive).

Regarding `O=C(c1ccco1)N1CCN(CC(=O)N(C2CCCCC2)C2CCS(=O)(=O)C2)CC1` (stereo not given), the inhibition is -21.3% (inactive).

On to `CC(C)C(=O)N1CCN(CCN=CC2=C(O)CC(c3ccco3)CC2=O)CC1` (stereo not given), for which the inhibition was 2.8% (inactive).

As for `CCOc1ccccc1C1CC(c2ccc(Cl)cc2)Nc2nc(N)nn21` (stereo not given), the inhibition is 90.2% (active).

Regarding `COc1ccccc1-n1nnnc1S(=O)(=O)Cc1ccc(Cl)cc1`, the inhibition is 58.4% (active).

As to `O=C(CSc1ncn[nH]1)Nc1ccnc2ccccc12`, the inhibition is 27.1% (inactive).

With `CCCc1nnc(NC(=O)c2cccs2)s1`, the inhibition was 7.8% (inactive).

Turning to `CCSC(C)CC1C/C(=N/O)c2c(C)noc2C1` (stereo not given), the inhibition was 40.9% (inactive).

Regarding `CCc1nnc(NC(=O)CSc2nc3c(c(=O)n2-c2ccccc2OC)SCC3)s1`, the inhibition is 11.4% (inactive).

For `Fc1ccc2nc(N3CCCCC3)sc2c1`, the inhibition was 39.9% (inactive).

On to `O=C(CCl)NNc1cccc(Cl)n1`, for which the inhibition was 6.7% (inactive).

Regarding `O=c1[nH][nH]c(C(F)(F)F)c1C=NCc1ccccc1Cl`, the inhibition was 93.3% (active).

On to `Cn1cc(CCC(=O)NCc2ccc3c(c2)OCO3)c2ccccc21`, for which the inhibition is 93.8% (active).

As to `Cc1cccc(-n2nc3c(c2NC(=O)c2ccc(Br)o2)CSC3)c1C`, the inhibition was -0.9% (inactive).

In the case of `COc1cc2c(cc1NC(=O)CN1CCN(S(=O)(=O)c3ccc(F)cc3)CC1)oc1ccccc12`, the inhibition was 11.9% (inactive).

`CSc1nc2ccc(S(=O)(=O)N3CCc4ccccc43)cc2s1`: the inhibition was 47.8% (inactive).

For `CCN1CCN(C(c2cccnc2)c2cc(Cl)c3cccnc3c2O)CC1` (stereo not given), the inhibition was 17.2% (inactive).

For the compound `CCCCCCOC(=O)NCC(O)c1ccccc1` (stereo not given), the inhibition was 23.3% (inactive).

On to `COc1ccccc1Cn1c(=S)[nH]c2cc(C(=O)N3CCN(C)CC3)ccc2c1=O`, for which the inhibition was -10.4% (inactive).

Turning to `Cc1ccccc1-c1nnn(CC(=O)c2ccc(S(=O)(=O)N3CCCC3)cc2)n1`, the inhibition is 14.5% (inactive).

Turning to `CC1(C)N=C(c2ccccn2)C(C)(C)N1O`, the inhibition was 29.9% (inactive).

Consider `Cc1cc(C)c(C#N)c(SCc2[nH]nc3c2C(c2ccccc2)C(C#N)=C(N)O3)n1` (stereo not given), for which the inhibition is -13.6% (inactive).

In the case of `CCn1c(SCC(=O)Nc2cc(C)c(Cl)cc2OC)nnc1-c1ccco1`, the inhibition was 70.6% (active).

In the case of `O=S(=O)(NCc1ccccn1)c1ccc(F)cc1`, the inhibition was 40.5% (inactive).

For the compound `COc1ccc(C2CC(=O)C=C(NCC3CCCO3)C2)cc1` (stereo not given), the inhibition is 19.6% (inactive).

Regarding `CC(NCCO)C(=O)C12CC3CC(CC(C3)C1)C2` (stereo not given), the inhibition is -5.4% (inactive).

`O=C(c1cn(-c2ccccc2)nc1-c1cccnc1)N1CCCCC1`: the inhibition was 40.6% (inactive).

Turning to `CCOn1c(SC(C)C)nc2ccccc2c1=O`, the inhibition was -0.2% (inactive).

In the case of `COC(=O)c1sccc1-n1cccc1C(=O)C(=O)N1CCCCC1`, the inhibition was 31.2% (inactive).

Turning to `Cc1c(C(=O)NCc2ccccc2)cnn1-c1ccccc1`, the inhibition was 11.5% (inactive).

On to `O=C(c1cccs1)N1CCN(C(=O)N2CCOCC2)CC1`, for which the inhibition is 2.3% (inactive).

With `Cc1ccc2nc(Nc3ccccc3O)nc(-c3ccccc3)c2c1`, the inhibition was 10.3% (inactive).

As for `COc1ccc(C(=O)N2CCc3cc(OC)c(OC)cc3C2c2cccc([N+](=O)[O-])c2)cc1` (stereo not given), the inhibition is 53.7% (active).

On to `c1ccc(CSc2ncnc3c2sc2nc(N4CCOCC4)c4c(c23)CCCC4)cc1`, for which the inhibition is 4% (inactive).

Turning to `Cc1cc(=O)n2nc(N3CCCC(C(=O)NCCC4=CCCCC4)C3)sc2n1` (stereo not given), the inhibition was 35.1% (inactive).

For the compound `Cc1csc2ncc(C(=O)N(Cc3ccccc3)c3ccccn3)c(=O)n12`, the inhibition was 0.8% (inactive).

`CCOC(=O)Cn1c(=O)oc2cc(S(=O)(=O)N(C)Cc3ccco3)ccc21`: the inhibition is 14.9% (inactive).

`COc1ccc(Cn2c(C)c(C)c(C#N)c2NC(=O)Nc2ccc(F)cc2)cc1`: the inhibition is 4.4% (inactive).

`Cc1ccc(C(=O)NC2CCN(C(=O)N3CCOCC3)CC2)cc1`: the inhibition was -1.3% (inactive).

Turning to `Cc1ccc(-c2csc(NC(=O)c3cccs3)n2)cc1`, the inhibition is -2.3% (inactive).

With `CC1=CC(C)(C)NC(=S)N1c1ccccc1`, the inhibition was 58.1% (active).

With `Cc1ccc(NC(=O)CN2CCC3(O)CCCCC3C2c2ccc3c(c2)OCO3)c(C)c1` (stereo not given), the inhibition is 63.9% (active).

For `Cc1nc2nc3c(cn2n1)C(=O)CC(c1ccccc1)C3` (stereo not given), the inhibition was 99.6% (active).

With `Cn1cnc2c1c(=O)n(Cc1c(Cl)cccc1Cl)c(=O)n2C`, the inhibition is 49.5% (inactive).

Consider `COc1ccccc1OCCC(=O)OCC(=O)NC(=O)NC(C)(C)C`, for which the inhibition is 14.2% (inactive).

`FC(F)(F)c1nnc2ccc(N3CCN(c4ccccc4)CC3)nn12`: the inhibition is 27.9% (inactive).

As to `N/C(=N\c1nc2ccccc2o1)NC(=O)C(Cc1ccccc1)N1C(=O)c2ccccc2C1=O` (stereo not given), the inhibition was 35.9% (inactive).

`O=C(Nc1ccccc1N1CCCCC1)c1ccc2nccnc2c1`: the inhibition was 6.8% (inactive).

As for `O=C(/C=C/NNC(=O)c1cccc(Br)c1)c1ccccc1`, the inhibition is 76.7% (active).

For `CC1CCCCC1NC(=O)CCS(=O)(=O)c1cccc2nonc12` (stereo not given), the inhibition is 27.7% (inactive).

As for `C/C(Cl)=C\Cn1c(Nc2cccc(C)c2)nc2c1c(=O)n(C)c(=O)n2C`, the inhibition is -5.6% (inactive).

On to `C[C@H](NC(=O)NCCc1ccccc1)C(=O)O`, for which the inhibition is -17.1% (inactive).

Take `O=S(=O)(c1ccc(Sc2nnc3ccccn23)nc1)N1CCOCC1`: the inhibition was 13.2% (inactive).

For `COc1cccc(-c2nnc(SCCOc3ccc4c(C)cc(=O)oc4c3)o2)c1`, the inhibition is -15.6% (inactive).

In the case of `FC(F)(F)c1cc(C(F)(F)F)c2ccc(N3CCN(c4ccccc4)CC3)nc2n1`, the inhibition was -3.4% (inactive).

As for `O=C(O)Cc1ccc(NC(=O)c2cccs2)cc1`, the inhibition was 1.3% (inactive).

As to `C=CCn1c(SCc2csc(C)n2)nc2scc(-c3ccc(C)o3)c2c1=O`, the inhibition is 16.7% (inactive).

Turning to `CN(CC(=O)Nc1cccc2c1CCCC2)S(=O)(=O)c1ccc(Cl)cc1`, the inhibition is -15.4% (inactive).

On to `Cc1ccc(C(=O)Nc2nnc(-c3cccs3)s2)cc1C`, for which the inhibition is -8.8% (inactive).

For `Cc1cccc(NC(=O)c2cc(N3C(=O)CCC3=O)ccc2Cl)n1`, the inhibition was 14.7% (inactive).

`CCOC(=O)c1nc(C)n(-c2ccc(Cl)cc2Cl)n1`: the inhibition was 16.5% (inactive).

With `COC(=O)c1ccc(CSc2nncn2C)cc1`, the inhibition is 39.9% (inactive).

In the case of `CCOc1ccccc1C(=O)NCCCn1ccnc1`, the inhibition is 93.4% (active).

Take `CCCc1nc2ccccc2c(=O)n1/N=C/c1ccc(O)c(O)c1`: the inhibition is 54.2% (active).

Consider `CSc1ccccc1NC(=O)c1cc(C2CC2)on1`, for which the inhibition is 31.1% (inactive).

In the case of `C/C(=N\NC(=O)c1ccccc1C)c1ccc(N2CCOCC2)cc1`, the inhibition was 3.2% (inactive).

For `Cc1ccccc1S(=O)(=O)Cc1ccc(C(=O)NCCN2CCCCC2C)o1` (stereo not given), the inhibition is 4.1% (inactive).

As to `O=C(NC1CCc2ccccc21)C12CN(Cc3ccccc3)CC1C(c1cccc([N+](=O)[O-])c1)=NO2` (stereo not given), the inhibition was 14.2% (inactive).

With `Cc1ccc(C2=CSC3=NS(=O)(=O)CCN23)cc1C`, the inhibition was 2.5% (inactive).

Take `O=C(Nc1ccc(N2CCN(C(=O)c3ccccc3)CC2)c(Cl)c1)c1cccnc1`: the inhibition was 22.7% (inactive).

As to `COc1ccccc1-c1nnc(SCC(=O)Nc2ccccc2)o1`, the inhibition is 69.7% (active).

`O=C(NCCCn1ccnc1)Nc1ccc(Cl)cc1Cl`: the inhibition was 97.4% (active).

In the case of `CCOC(=O)N1CC=C2C(C#N)=C(N)C(C#N)(C#N)[C@H](c3cccs3)[C@H]2C1`, the inhibition is -4.5% (inactive).

Turning to `CC1(C)Cc2ccccc2-c2nc(CN3CCOCC3)[nH]c(=O)c21`, the inhibition is 9.2% (inactive).

Turning to `Cn1c(=O)[nH]c(=O)c2c1nc(Br)n2CCCCSc1nc2ccccc2o1`, the inhibition is 38.5% (inactive).

Take `O=C(Nc1cccn(Cc2c(Cl)cccc2Cl)c1=O)c1ccc(Cl)cc1`: the inhibition was 79.9% (active).

As for `COC(=O)c1ccc(OCC(=O)NC(C)(C)C)cc1`, the inhibition is 67.1% (active).

Regarding `CN(C(=O)c1ccno1)c1nnc(-c2cccnc2)s1`, the inhibition is -0.7% (inactive).

For the compound `O=C(CSc1nnc(-c2ccco2)n1CC1CCCO1)c1ccccc1` (stereo not given), the inhibition was 70.4% (active).

In the case of `COC(=O)c1sc2ncccc2c1OCc1ccc(Cl)cc1Cl`, the inhibition was -1.5% (inactive).

Turning to `CCc1nn(-c2cc(Oc3cccc4ccccc34)nc(-c3ccccc3)n2)c(N)c1C#N`, the inhibition is 0.4% (inactive).
